Source: PubChem BioAssay (NCATS)
Results filed as inconclusive are left out. Activity calls are given as the source filed them. The call rests on the fitted dose curve; in most records, active means well fitted curve in the direction sought with a large enough effect; inconclusive means small, poorly fitted or top-dose-only effect, or another doubt; inactive means no such curve, though single readings can be large; an effect the other way counts as inactive or inconclusive.

Columns and labels:
[1] = OV-SAHO Cancer Cell Toxicity qHTS against the NCATS CANVASS Library (AID 1347348); further: nearly all actives have a fitted effect of over 55% in size; further: potency means the concentration at half of the fitted maximal effect
Summary of the method: (§1)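 Cells were seeded at 1000 per well, allowed 4 h at 37 degrees C/5% CO2, then pin-treated with an 11-point compound series. After 72 h, viability was read as CellTiter-Glo luminescence following 15min at room temperature.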

[2] = COV-362 Cancer Cell Toxicity qHTS against the NCATS CANVASS Library (AID 1347352); further: series mostly up to about 38 µM
Summary of the method: (§2)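 Toxicity was measured as CellTiter-Glo luminescence after 72 h exposure to an 11-point compound series. Compound was added to 1000 cells/well 4 h after seeding.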

[3] = UWB1.289-WTBRCA1 Cancer Cell Toxicity qHTS against the NCATS CANVASS Library (AID 1347354)
Summary of the method: as §2

[4] = HEK-293 Cancer Cell Toxicity qHTS against the NCATS CANVASS Library (AID 1347355); further: nearly all actives have a fitted effect of over 65% in size; further: potency means the concentration at half of the fitted maximal effect
Summary of the method: as §2

[5] = KB-8-5-11 Cancer Cell Toxicity qHTS against the NCATS CANVASS Library (AID 1347364); further: nearly all actives have a fitted effect of over 75% in size; further: potency means the concentration at half of the fitted maximal effect
Summary of the method: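 Viability read as CellTiter-Glo luminescence after 72 h at 37 °C, 5% CO2. 11-point compound series on 500 KB-8-5-11 cells/well in DMEM/10% FBS. Follow-up plating included 1 uM tariquidar in the medium.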

[6] = qHTS for Hypoxia signaling pathway (HIF-1) antagonists against the NCATS CANVASS Library (AID 1347374); further: nearly all actives have a fitted effect of over 60% in size; further: potency means the concentration at half of the fitted maximal effect
Summary of the method: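 Antagonism scored as loss of CoCl2-driven (60 uM stock added) HRE beta-lactamase signal, read by CCF4 FRET at 460/530 nm. Compounds were tested in an 11-point series on ME-180 reporter cells for 17 hrs at 37C, with parallel CellTiter-Glo cytotoxicity.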

[7] = qHTS for Hypoxia signaling pathway (HIF-1) agonists against the NCATS CANVASS Library (AID 1347375)
Summary of the method: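 Beta-lactamase reporter under HRE control in ME-180 cells; compounds (11-point qHTS series) added after 5 hrs plating, then 17 hrs at 37C. FRET substrate read after 2 hr; same-well CellTiter-Glo luminescence gave viability and normalization.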

[8] = Cytotoxicity qHTS for assessment of Hepg2 cells membrane integrity screened against the NCATS CANVASS Library (AID 1347387)
Summary of the method: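 Membrane damage quantified as fluorescent LDH-release signal (ex 560, em 590 nm) in HepG2 cells treated 5 hr at 37C. qHTS format, 11 concentrations spanning 0.59 nM - 46 uM final, cells plated at 2000 per well the night before.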

[9] = qHTS for activators of dead-cell proteases activity screened against the NCATS CANVASS Library (AID 1347392);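 further: luminescence from protease leaking out of membrane-damaged cells cleaving impermeant substrate; rising signal means more cytotoxicity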
Summary of the method: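 Luminescent dead-cell protease readout (AAF-aminoluciferin, 15 min, room temperature) after 5 h compound treatment of HepG2 cells (2000/well, pre-attached 18 h). Eleven concentrations.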

[10] = qHTS for inhibitors of ER calcium dysfunction: SERCaMP assay screened against the NCATS CANVASS Library (AID 1347393); further: nearly all actives have a fitted effect of over 40% in size; further: potency means the concentration at half of the fitted maximal effect
Summary of the method: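 Thapsigargin-induced ER calcium depletion drives GLuc-SERCaMP secretion from SH-SY5Y cells; compounds given 16 h beforehand were scored by lowered coelenterazine luminescence after 4 h challenge.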

[11] = HPAF-II Cancer Cell Toxicity qHTS against the NCATS CANVASS Library (AID 1347346); further: nearly all actives have a fitted effect of over 55% in size; further: potency means the concentration at half of the fitted maximal effect
Summary of the method: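 Cytotoxicity read-out was CellTiter-Glo luminescence after 72 h at 37 degrees C exposure of HPAF-II cells (1000/well) to compounds in an 11-point titration.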

[12] = Panc-1005 Cancer Cell Toxicity qHTS against the NCATS CANVASS Library (AID 1347349); further: nearly all actives have a fitted effect of over 60% in size; further: potency means the concentration at half of the fitted maximal effect
Summary of the method: as §1

[13] = A2780 Cisplatin Sensitive Ovarian Cancer Cell Toxicity qHTS against the NCATS CANVASS Library (AID 1347353); further: nearly all actives have a fitted effect of over 60% in size; further: potency means the concentration at half of the fitted maximal effect
Summary of the method: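 Cisplatin-sensitive A2780 ovarian cells (750/well) received compound in 11 concentrations, and were incubated 72 h at 37 °C. ATP content was measured by ATPLite luminescence; bortezomib served as control.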

[14] = SDT Cancer Cell Toxicity qHTS against the NCATS CANVASS Library (AID 1347365); further: nearly all actives have a fitted effect of over 60% in size; further: potency means the concentration at half of the fitted maximal effect
Summary of the method: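 Cytotoxicity taken from CellTiterGlo ATP luminescence after 72 hr at 37C, 5% CO2. Canine glioma line SDT, 500 cells/well, treated at 11 concentrations; bortezomib dose series as control.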

[15] = qHTS for ATAD5 Agonist screened against the NCATS CANVASS Library (AID 1347367)
Summary of the method: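 Luminescence read-out: ATAD5-driven luciferase in stably transfected HEK 293T cells, which rises post-transcriptionally with DNA damage. Cells were exposed 16hr at 37C to test compound; a CellTiter-Fluor fluorescence read (1hr) measured viability first.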

[16] = qHTS for activators of Nrf2/ARE signaling pathway screened against the NCATS CANVASS Library (AID 1347391); further: nearly all actives have a fitted effect of over 60% in size
Summary of the method: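 Eleven-point qHTS, 16 h treatment of HepG2 cells carrying an ARE-driven beta-lactamase reporter; CCF4 ratio read (405 nm excitation, 460 and 530 nm emission), with CellTiter-Glo ATP luminescence for viability.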

[17] = Vero-766 cells viability qHTS against the NCATS CANVASS Library: Counterscreen for Zika virus inhibition assay (AID 1347394)
Summary of the method: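 CellTiter-Glo luminescence, lower signal indicating cytotoxicity. Vero 766 cells without Zika virus, 1000 cells/well, plated overnight, then treated 72 h at 37C across an 11-point series.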

[18] = Viability qHTS for inhibitors of the SERCaMP assay screened against the NCATS CANVASS Library (AID 1347400); further: nearly all actives have a fitted effect of over 70% in size; further: potency means the concentration at half of the fitted maximal effect
Summary of the method: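 CellTiter-Glo luminescence measured cytotoxicity after 48 h at 37C of compound treatment (11-point series). Cells were SH-SY5Y-GLuc SERCaMP MJH297 derivatives, seeded at 1000 per well 4 h beforehand.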

[19] = Redox Reaction Profiling qHTS: Assay Interference Panel against the NCATS CANVASS Library (AID 1347401)
Summary of the method: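 Redox-cycling liability assessed as DTT-driven conversion of resazurin (5 uM, with 200 uM DTT, HEPES pH 7.3) to fluorescent resorufin. Fluorescence at 525/598 nm measured initially and after 15 min dark incubation.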

[20] = HPAF-II 24hr Apoptosis Induction qHTS against the NCATS CANVASS Library (AID 1347356)
Summary of the method: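 Caspase-Glo 3/7 luminescence, read after 15 min room-temperature development, measures apoptosis in HPAF-II cells treated 24 h at 37 degrees C with an 11-point concentration series; 500 cells/well; doxorubicin control.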

Measured: Potency

COc1ccc([C@@H]2c3cc4c(cc3C(=O)[C@H](C)C2C)OCO4)cc1OC (some centres undefined)
active: [4] 18.7 µM | [5] 16.6 µM
inactive: [1] | [2] | [3] | [6] | [7] | [8] | [9] | [10]

O=Cc1ccc2n1C[C@]1(C[C@H](O)[C@@H](CO)O1)OC2
not listed: [8] | [20]
inactive: all other assays above

COc1ccc([C@@H]2c3cc4c(cc3C[C@H](C)C2C)OCO4)cc1OC (some centres undefined)
active: [13] 10.5 µM | [5] 3.72 µM | [18] 27 µM
inactive: [1] | [3] | [7] | [8] | [16] | [9] | [10]

CC1(C)CC[C@]2(CO)CC[C@]3(C)C(=CCC4[C@@]5(C)CC[C@H](O)C(C)(C)C5CC[C@]43C)C2C1 (some centres undefined)
not listed: [8] | [19]
inactive: all other assays above

O=C1CC(c2ccc(O)cc2)Oc2ccccc21 (centres undefined)
active: [1] 13.3 µM | [14] 20.9 µM | [10] 34.3 µM
not listed: [3] | [4] | [13] | [16] | [18]
inactive: all other assays above

C=C[C@@]1(C)CC[C@@H]([C@H](C)C(C)=O)O1
not listed: [7] | [9] | [19]
inactive: all other assays above

O=C1CC(c2ccc(O)cc2)Oc2cc(O)cc(O)c21 (centres undefined)
not listed: [6] | [7] | [10] | [15]
inactive: all other assays above

CN1C(=O)C(=O)N2C(=C[C@]3(c4c[nH]c5ccccc45)c4ccccc4N[C@H]23)C1=O
not listed: [15] | [19] | [20]
inactive: all other assays above

O[C@H]1C=C2[C@H]3CN(Cc4cc5c(cc43)OCO5)[C@H]2C[C@@H]1O
inactive: [3] | [20] | [7] | [8] | [16] | [9] | [10]
active: [13] 9.35 µM | [4] 5.26 µM | [5] 10.5 µM | [14] 7.43 µM | [6] 13.3 µM

C/C1=C/[C@@H](C)[C@H](O)C/C=C/CC/C=C/C(=O)O[C@@H]1[C@H](C)C(=O)CCCC1CC(=O)NC(=O)C1
inactive: [20] | [5] | [7] | [9] | [10] | [19]
active: [13] 10.5 µM | [4] 20.9 µM | [14] 5.26 µM | [6] 18.8 µM

CC[C@H]1[C@@H](C)[C@@H](c2cc(OC)c(OC)cc2OC)[C@H](C)[C@@H](c2cc(OC)c(OC)cc2OC)[C@@]12C=C(OC)C(=O)C=C2OC
inactive: [20] | [7] | [8] | [9] | [19]
active: [11] 21.1 µM | [12] 16.8 µM | [13] 9.35 µM | [4] 14.8 µM | [5] 29.6 µM | [10] 0.86 µM

CN1CC[C@@]23c4ccccc4N[C@@H]1[C@@]21CCN(C)[C@@H]3Nc2ccccc21
not listed: [6] | [7] | [9] | [10] | [20]
inactive: all other assays above
